The source of these data is PubChem BioAssay (NCI).

SMILES strings stand for the structures. About 83,000 compounds went through this panel and 20% of them were active in at least one assay; those are over-represented in the sample as a whole.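 96-well plates, one dose, 48 hours. Percent growth reported; active if below 10.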 Values without a mark were called inactive. The source made the active and inactive calls.

Some test systems named below: NCI-H23 lung; NCI-H226 lung; NCI-H322M lung; HOP-62 NSCLC; NCI-H460 lung; HOP-92 NSCLC; NCI-H522 lung; A549/ATCC NSCLC; COLO 205 colon; 786-0 renal.
Holding throughout (assay): NCI-60 one-dose screen, 48 h (100 = growth as untreated, 0 = no growth, -100 = all killed)
What all share (conditions): 10 µM unless noted

`CCOC(=O)c1cc(C(=O)c2ccc(Br)cc2)n2ccc(/C=C/c3cc[n+](CC(=O)c4ccc(OC)cc4)cc3)cc12`: the growth in the assay with NCI-H23 lung is 92.5%; with NCI-H226 lung it was 101%; in the assay with NCI-H322M lung, 96.2%; in the assay on HOP-62 NSCLC it was 100%; in the assay with NCI-H460 lung, 96.4%; in the assay with HOP-92 NSCLC, 96.4%. In addition, the values for the growth in the assay on NCI-H522 lung, with A549/ATCC NSCLC and in the assay with COLO 205 colon were 91.8%, 73.3% and 91.7%, respectively.
On to `O=C(CNCCN1CCOCC1)N1c2cccc3cccc(c23)N(C(=O)CNCCN2CCOCC2)C1c1cn(-c2ccccc2)nc1-c1cccc([N+](=O)[O-])c1`, for which the growth was 95.8% with NCI-H23 lung; 81.4% in the assay with NCI-H226 lung; 97.6% in the assay with NCI-H322M lung; 89.7% in the assay with HOP-62 NSCLC; 96% in the assay with NCI-H460 lung; 53.2% in the assay with HOP-92 NSCLC. In addition, the growth in the assay with NCI-H522 lung is 75.3%; in the assay on A549/ATCC NSCLC, 82.3%; in the assay on COLO 205 colon, 52.8%.
As for `CN(C)CCC(=O)c1ccc([N+](=O)[O-])cc1`, the growth with NCI-H23 lung was 109%; in the assay on NCI-H226 lung, 94.8%; in the assay with NCI-H322M lung it was 104%; in the assay on HOP-62 NSCLC, 98.6%; in the assay on NCI-H460 lung, 107%; in the assay with HOP-92 NSCLC, 89.2%. Also, the values for the growth with NCI-H522 lung, with A549/ATCC NSCLC and with COLO 205 colon were -23% (active), 109% and 107%, respectively.
For the molecule `CCOC(=O)c1cc(C(=O)c2ccc(OC)cc2)n2ccc(/C=C/c3cc[n+](CC(=O)c4ccc(OC)cc4)cc3)cc12`, the growth is 83.6% in the assay with NCI-H23 lung; 90.7% in the assay on NCI-H226 lung; 86.3% in the assay with NCI-H322M lung; 81.1% in the assay on HOP-62 NSCLC; 75.1% in the assay on NCI-H460 lung; 50.1% with HOP-92 NSCLC. The results for the growth in the assay with NCI-H522 lung, with A549/ATCC NSCLC and with COLO 205 colon were 57.1%, 52.2% and 65.3%, respectively.
On to `Oc1c(Cl)cc(Cl)c(Cl)c1CNCCNCc1c(O)c(Cl)cc(Cl)c1Cl`, for which the growth with NCI-H23 lung is 24.7%; with NCI-H226 lung, 56.2%; in the assay on NCI-H322M lung, 21.8%; in the assay with HOP-62 NSCLC, 25%; in the assay on NCI-H460 lung, 13%; in the assay with HOP-92 NSCLC it was 27.8%. For the same molecule, the growth is 14.9% in the assay with NCI-H522 lung, 13.4% with A549/ATCC NSCLC and 13.3% in the assay with COLO 205 colon.
With `N#CC1C(C#N)C2c3ccccc3C=CN2C1C(=O)c1ccc(Br)cc1` (stereo not drawn), the growth in the assay on NCI-H23 lung was 91.4%; in the assay on NCI-H226 lung, 91.6%; in the assay with NCI-H322M lung it was 96.8%; in the assay with HOP-62 NSCLC, 97.7%; in the assay with NCI-H460 lung it was 87.7%; in the assay on HOP-92 NSCLC, 95.8%. The growth in the assay on NCI-H522 lung was 88.7%; in the assay with A549/ATCC NSCLC, 83.6%; in the assay on COLO 205 colon it was 107%.
In the case of `Nc1c(C(=O)Nc2cccc3cnccc23)sc2nc3c(cc12)CN(Cc1ccccc1)CC3`, the growth in the assay with NCI-H23 lung was 99.9%; in the assay on NCI-H226 lung, 92.5%; in the assay on NCI-H322M lung, 96.9%; in the assay with HOP-62 NSCLC, 98.7%; in the assay on NCI-H460 lung it was 109%; in the assay with HOP-92 NSCLC, 96.4%. In addition, the growth with NCI-H522 lung is 97.2%; in the assay with A549/ATCC NSCLC, 107%; with 786-0 renal, 109%; in the assay with COLO 205 colon, 112%.
On to `Nc1ccccc1NC(=O)c1ccc(-n2nc(-c3ccccc3)c3ccccc32)cc1`, for which the growth in the assay on NCI-H23 lung was 89.1%; with NCI-H226 lung, 64.7%; in the assay with NCI-H322M lung, 83.5%; in the assay on HOP-62 NSCLC it was 84.7%; with NCI-H460 lung it was 79.3%; in the assay on HOP-92 NSCLC it was 78.9%. Further, the growth with NCI-H522 lung was 25%; in the assay on A549/ATCC NSCLC it was 74.5%; in the assay with COLO 205 colon, 117%.
On to `N#C/C(=C\c1ccc([N+](=O)[O-])s1)c1nc2cc(Cl)ccc2s1`, for which the growth is 2.73% (active) in the assay with NCI-H23 lung; -74.1% (active) with NCI-H226 lung; 99.3% with NCI-H322M lung; 12.6% in the assay on HOP-62 NSCLC; 6.38% (active) with NCI-H460 lung; -37.8% (active) with HOP-92 NSCLC. Moreover, the growth is -35.9% (active) with NCI-H522 lung, 25.1% in the assay on A549/ATCC NSCLC and -26.6% (active) with COLO 205 colon.
For `O=C(CCN1CCCC1)c1ccc([N+](=O)[O-])cc1`, the growth with NCI-H23 lung was 101%; with NCI-H226 lung, 99.1%; with NCI-H322M lung it was 101%; in the assay with HOP-62 NSCLC, 98.2%; in the assay with NCI-H460 lung, 108%; in the assay with HOP-92 NSCLC, 109%. Also, the growth is 2.13% (active) with NCI-H522 lung, 101% with A549/ATCC NSCLC and 107% in the assay on COLO 205 colon.
Take `COc1ccc(C(=O)c2cc(OC)c(OC)c(OC)c2)cc1O`: the growth in the assay with NCI-H23 lung is 27.7%; with NCI-H226 lung, 84.6%; with NCI-H322M lung, 43.7%; with HOP-62 NSCLC it was 22.7%; in the assay with NCI-H460 lung it was 2.85% (active); in the assay with HOP-92 NSCLC, 51.5%. The figures for the growth in the assay on NCI-H522 lung, in the assay with A549/ATCC NSCLC and in the assay with COLO 205 colon were 12.4%, 17.8% and 41.9%, respectively.
As to `Cn1cc(-c2nc(-c3c[nH]c4c(Cl)nccc34)cs2)c2cc(Br)ccc21`, the growth in the assay on NCI-H23 lung is 99.8%; with NCI-H226 lung, 81.4%; in the assay on NCI-H322M lung, 93.2%; in the assay on HOP-62 NSCLC it was 82%; in the assay with NCI-H460 lung, 80.2%; in the assay with HOP-92 NSCLC, 91.2%. Besides, the results for the growth with A549/ATCC NSCLC, in the assay on 786-0 renal and with COLO 205 colon were 66.6%, 84.6% and 90.4%, respectively.
For `O=C(Cn1c(C(=O)c2ccccc2)nc2ccccc21)c1ccc(F)cc1`, the growth in the assay on NCI-H23 lung is 67.3%; in the assay with NCI-H226 lung, 84%; with NCI-H322M lung, 75%; in the assay on HOP-62 NSCLC, 78.2%; in the assay with NCI-H460 lung, 98.6%; in the assay on HOP-92 NSCLC it was 77.3%. The growth in the assay with NCI-H522 lung is -9.34% (active); in the assay on A549/ATCC NSCLC, 79.3%; with 786-0 renal it was 75.9%; with COLO 205 colon it was 119%.
For `N#C/C(=C\c1ccccn1)c1nc2cc(Cl)ccc2s1`, the growth with NCI-H23 lung is 72.1%; with NCI-H226 lung it was 67.9%; in the assay with NCI-H322M lung it was 87.1%; in the assay on HOP-62 NSCLC, 63.5%; with NCI-H460 lung, 92%; in the assay on HOP-92 NSCLC, 55.8%. The growth was 63.4% in the assay with NCI-H522 lung, 78.1% in the assay on A549/ATCC NSCLC and 101% with COLO 205 colon.
